Here are results for seven molecules from PubChem BioAssay.

The subject of test [1] is TRPC4 beta (transient receptor potential cation channel C4), mouse. Briefly: activators of mouse TRPC4 channel, confirmation, cell-based, Fluo4 calcium, HEK293 TRPC4beta/mu-opioid, duplicates, 10 µM (AID 2426;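 active = fluorescence ratio normalized to control raised more than 50% in primary screen plus both repeat runs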). The conditions noted are these: Fluo4 calcium fluorescence, at 10 µM; active compounds read high.
In test [2] the test system is transient receptor potential cation channel C4 beta (TRPC4), mouse. Briefly: activators of mouse TRPC4 channel, confirmation, cell-based, second round, Fluo4, HEK293 TRPC4beta/mu-opioid, 1 µM (AID 2461;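 active = primary screen active and over 50% activation in each of two duplicate runs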). The settings on record: Fluo4 calcium fluorescence, at 1 µM; active compounds read high.
Test [3] concerns TRPC4 (transient receptor potential cation channel C4 beta), mouse. Briefly: positive allosteric modulators of mouse TRPC4, confirmation, cell-based, second round, Fluo-4, HEK293 TRPC4beta/mu-opioid, 1 µM (AID 2554;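 active = primary screen hit whose fluorescence ratio, in both repeats, exceeds the weak agonist control mean by 3 SD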). The conditions noted are these: DAMGO EC20, Fluo-4 calcium flux, at 1 µM; active compounds read high.
Test [4] relates to TRPC4 beta (transient receptor potential cation channel C4), mouse. Briefly: positive allosteric modulators of mouse TRPC4, confirmation, cell-based, Fluo-4, HEK293 TRPC4beta/mu-opioid (AID 2555;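 active = primary screen hit whose calcium fluorescence ratio, in both repeats, exceeds the weak agonist control mean by 3 SD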). The settings on record: DAMGO EC20, Fluo-4 calcium flux, at 10 µM; active compounds read high.
Test [5] concerns the target Short transient receptor potential channel 4 (Mus musculus) (UniProt Q9QUQ5). Briefly: inhibitors of mouse TRPC4 channel, confirmation, cell-based, Fluo4, HEK293 TRPC4beta/mu-opioid (AID 2636;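 active = calcium signal cut by more than 3 SD below the full-agonist control yet still positive, in both repeats and the earlier primary screen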). The conditions noted are these: DAMGO, Fluo4 calcium flux, at 10 µM; active compounds read high. For orientation: A change in cytosolic calcium serves as a functional read-out for many receptors and channels.

The target is the same in test [6]. Briefly: inhibitors of mouse TRPC4 channel, confirmation, cell-based, second round, Fluo4, HEK293 TRPC4beta/mu-opioid, 1 µM (AID 2637;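 active = calcium signal ratio cut to more than 3 SD under the fully stimulated control mean yet still positive, in both repeats and the primary screen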). The conditions noted are these: Fluo4 calcium flux, DAMGO, at 1 µM; active compounds read high.
For test [7] the target is unchanged. Briefly: mouse TRPC4 channel activators, dose response, cell-based, HEK293 TRPC4/mu-opioid, Fluo-4 calcium (AID 434937;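 active = primary screen activator hit with a dose response curve and TRPC4 channel activation at any tested dose; inactive = no activation, no dose response, or not a primary hit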).
The target is the same in test [8]. Briefly: TRPC4 positive allosteric modulators, dose response, cell-based, HEK293 TRPC4/mu-opioid, Fluo-4 calcium, EC20 DAMGO (AID 434941;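 active = earlier screen potentiator hit that boosts the TRPC4 ion channel at some dose, with a dose response; inactive = no potentiation, no dose response, or not a prior hit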;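 also: calcium entry triggered by an EC20 dose of DAMGO at the co-expressed mu-opioid receptor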).
Test [9] shares this target. Briefly: mouse TRPC4 channel inhibitors, dose response, cell-based, HEK293 TRPC4/mu-opioid, Fluo-4 calcium (AID 434942;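 active = primary screen inhibitor hit that blocks the TRPC4 channel at some tested dose, yielding a dose curve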).
For test [10], the target named is Short transient receptor potential channel 6 (Mus musculus) (UniProt Q61143). Briefly: inhibition of mouse TRPC6 channel, confirmation, selectivity assay for TRPC4 inhibitor project, cell-based, HEK293, membrane potential dye, duplicate (AID 434948;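 active = active in primary screen and both duplicates, each dropping signal beyond three positive-control SD with fluorescence still positive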). The conditions noted are these: HEK293 TRPC6, membrane potential dye fluorescence, at 10 µM, stimulated with maximal-effect acetylcholine; active compounds read high.

Test [11] shares this target. Briefly: activation of mouse TRPC6 channel, confirmation, selectivity assay for TRPC4 activator project, cell-based, HEK293, membrane potential dye, duplicate (AID 434950;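 active = membrane potential signal rise above negative control mean plus 3 SD in both duplicates, also active in the earlier TRPC4 screen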). The conditions noted are these: HEK293 TRPC6, membrane potential fluorescence, at 10 µM; active compounds read high.
For test [12] the target is unchanged. Briefly: TRPC6 potentiation by TRPC4 potentiator hits, confirmation, selectivity assay for TRPC4 potentiator project, HEK293 cells, membrane potential dye, duplicate (AID 434952). The conditions noted are these: HEK293 TRPC6, membrane potential dye fluorescence, at 10 µM, maximal acetylcholine added after compound; active compounds read high.
In test [13] the target is Short transient receptor potential channel 4 (Mus musculus) (UniProt Q9QUQ5). Briefly: calcium flux activators in TRPC4/5HT1a cells, counter-screen for TRPC4 activator project, cell-based, second counter screen, HEK293 TRPC4/5HT1a, Fluo-4 (AID 434977;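 active = calcium signal rise above buffer-control mean plus 5 SD in both duplicates, and also a hit in the primary screen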). The conditions noted are these: Fluo-4 calcium flux, at 10 µM; active compounds read high.
A short description of test [14]: calcium flux inhibitors in TRPC4/5HT1a cells, confirmation, counter-screen for TRPC4 inhibitor project, cell-based, second counter screen, HEK293 TRPC4/5HT1a, Fluo-4 (AID 434978;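 active = primary screen active whose calcium signal fell more than 3 SD beyond the full-serotonin control mean in both duplicate plates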;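 as to outcome: serotonin given first at submaximal then at maximal dose after compound preincubation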). The settings on record: Fluo-4 calcium flux, at 10 µM, serotonin added to trigger calcium flux; active compounds read high.
Test [15] deals with TRPC4 (mouse), co-expressed with 5HT1a in HEK293. Briefly: calcium flux potentiators in TRPC4/5HT1a cells, confirmation, counter-screen for TRPC4 potentiator project, cell-based, second counter screen, HEK293 TRPC4/5HT1a, Fluo-4 (AID 434979;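 active = signal rise over 3 SD above mean of control wells given weak agonist, in both repeats and first screen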). The settings on record: Fluo-4 calcium flux, at 10 µM, serotonin added at its EC20 dose; active compounds read high.
Test [16] can be described thus: calcium flux activation in mu-opioid HEK293 cells, confirmation, counter-screen for TRPC4 activator project, cell-based, HEK293 mu-opioid receptor line (AID 449723;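 active = hit in primary screen, with calcium signal over 5 SD above buffer well mean in both duplicates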;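 also: counter screen cells carry the mu-opioid receptor alone and lack TRPC4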). The conditions noted are these: Fluo-4 calcium fluorescence, at 10 µM; active compounds read high.
Test [17] can be described thus: calcium flux enhancement in mu-opioid HEK293 cells, confirmation, counter-screen for TRPC4 allosteric potentiator project, cell-based, HEK293 mu-opioid receptor line (AID 449724;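 active = calcium signal rise more than 3 SD above the low-dose agonist control mean, in both duplicate plates and the primary screen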;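 also: HEK293 cells carrying mu-opioid receptor only with no TRPC4 channel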). The settings on record: Fluo-4 calcium flux, at 10 µM, compound added before EC20 DAMGO stimulus; active compounds read high.
Test [18] can be described thus: thallium flux activation in parental CHO cells, counter-screen for KCNQ1 potentiator project (AID 493006;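 active = duplicate-averaged activation above buffer control mean plus 5 SD of those controls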;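 as to activation: fluorescence ratio of max minus min over baseline after K+ and Tl+ depolarization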). The settings on record: parental CHO-K1 cells, FluxOR thallium flux, at 10 µM; active compounds read high. A general note: The purpose of a counterscreen is to sort out artefacts and off-target activity.
Test [19] deals with Potassium voltage-gated channel subfamily KQT member 1 (Homo sapiens) (UniProt P51787). Briefly: KCNQ1 potassium channel potentiators, confirmation, FluxOR thallium flux, CHO cells, duplicates (AID 493007;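 active = potentiation averaged over duplicate wells exceeding buffer-only control mean by more than 3 SD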;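 also: 0% = buffer-only wells and 100% = R-L3 activator control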). The conditions noted are these: KCNQ1 cell line, FluxOR thallium flux fluorescence, at 10 µM; active compounds read high, % of reference activator effect, buffer zero.
The target in test [20] is Potassium voltage-gated channel subfamily KQT member 2 (Rattus norvegicus) (UniProt O88943). Briefly: rat KCNQ2 channel potentiation, selectivity assay for KCNQ1 potentiator project, KCNQ2-CHO-K1 cells (AID 493009;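 active = mean duplicate potentiation above the buffer control mean plus 5 SD of buffer wells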;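 also: assay conditions were tuned for KCNQ1 rather than KCNQ2 modulators; signal is max minus min fluorescence divided by baseline after thallium stimulus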). The conditions noted are these: FluxOR thallium flux fluorescence, at 10 µM; active compounds read high, scaled: buffer 0, activator control 100.

The structures appear in SMILES notation. For some of these results: Results with a measured potency or affinity are listed apart. The source made the active and inactive calls.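 The calls were made as follows, unless noted: active = compound raising the membrane signal above positive-control mean plus 3 SD in both repeats, and a primary screen hit; inactive = the rest.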

Sequence of Short transient receptor potential channel 4 (Mus musculus) (Q9QUQ5 whole entry, looked up): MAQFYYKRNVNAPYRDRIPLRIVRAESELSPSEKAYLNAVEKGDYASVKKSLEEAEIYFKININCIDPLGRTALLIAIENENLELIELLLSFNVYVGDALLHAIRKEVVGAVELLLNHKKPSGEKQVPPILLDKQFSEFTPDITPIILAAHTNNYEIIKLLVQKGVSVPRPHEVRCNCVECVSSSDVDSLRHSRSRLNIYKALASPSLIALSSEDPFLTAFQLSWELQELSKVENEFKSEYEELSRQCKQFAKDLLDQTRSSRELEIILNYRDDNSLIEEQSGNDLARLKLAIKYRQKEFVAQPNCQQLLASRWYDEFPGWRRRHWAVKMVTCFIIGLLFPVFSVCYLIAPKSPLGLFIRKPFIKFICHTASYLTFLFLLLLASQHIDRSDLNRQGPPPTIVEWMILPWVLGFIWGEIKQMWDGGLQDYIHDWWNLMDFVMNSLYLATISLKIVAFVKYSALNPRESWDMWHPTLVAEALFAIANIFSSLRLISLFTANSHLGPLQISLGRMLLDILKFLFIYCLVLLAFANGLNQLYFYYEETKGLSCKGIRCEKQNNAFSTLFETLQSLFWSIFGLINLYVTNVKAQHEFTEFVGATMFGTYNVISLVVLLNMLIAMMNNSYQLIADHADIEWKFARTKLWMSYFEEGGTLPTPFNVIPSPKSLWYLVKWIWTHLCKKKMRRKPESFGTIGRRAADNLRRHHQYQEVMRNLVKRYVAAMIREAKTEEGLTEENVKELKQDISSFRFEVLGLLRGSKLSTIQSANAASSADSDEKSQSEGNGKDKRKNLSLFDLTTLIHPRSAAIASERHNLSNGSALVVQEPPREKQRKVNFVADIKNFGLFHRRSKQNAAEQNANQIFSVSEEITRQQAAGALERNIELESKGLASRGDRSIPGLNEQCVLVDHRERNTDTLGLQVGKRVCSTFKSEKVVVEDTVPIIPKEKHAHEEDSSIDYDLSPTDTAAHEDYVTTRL
Sequence of Short transient receptor potential channel 6 (Mus musculus) (Q61143 whole entry, looked up): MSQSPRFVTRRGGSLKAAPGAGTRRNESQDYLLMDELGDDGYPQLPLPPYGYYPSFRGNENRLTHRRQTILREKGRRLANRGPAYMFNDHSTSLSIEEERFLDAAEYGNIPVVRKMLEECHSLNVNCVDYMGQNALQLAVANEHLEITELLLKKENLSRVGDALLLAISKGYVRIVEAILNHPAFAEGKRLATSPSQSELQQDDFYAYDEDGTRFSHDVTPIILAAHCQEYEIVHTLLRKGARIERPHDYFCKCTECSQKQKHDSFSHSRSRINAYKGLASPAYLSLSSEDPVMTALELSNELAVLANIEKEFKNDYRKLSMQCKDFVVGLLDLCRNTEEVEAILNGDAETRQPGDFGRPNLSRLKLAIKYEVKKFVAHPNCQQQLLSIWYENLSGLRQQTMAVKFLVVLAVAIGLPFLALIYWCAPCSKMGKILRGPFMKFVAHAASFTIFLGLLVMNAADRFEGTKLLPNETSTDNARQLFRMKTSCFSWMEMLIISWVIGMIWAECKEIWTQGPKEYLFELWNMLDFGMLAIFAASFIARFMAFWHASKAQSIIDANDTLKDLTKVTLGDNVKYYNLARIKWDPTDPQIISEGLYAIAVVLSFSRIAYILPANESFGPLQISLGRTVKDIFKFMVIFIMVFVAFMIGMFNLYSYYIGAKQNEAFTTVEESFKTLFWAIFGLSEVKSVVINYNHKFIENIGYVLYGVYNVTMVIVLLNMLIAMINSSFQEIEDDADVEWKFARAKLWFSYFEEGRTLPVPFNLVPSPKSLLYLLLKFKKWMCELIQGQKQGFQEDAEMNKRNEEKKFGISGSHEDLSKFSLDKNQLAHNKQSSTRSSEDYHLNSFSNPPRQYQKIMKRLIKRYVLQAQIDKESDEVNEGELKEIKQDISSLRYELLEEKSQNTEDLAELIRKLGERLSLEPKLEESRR
Sequence of Potassium voltage-gated channel subfamily KQT member 1 (Homo sapiens) (P51787 whole entry, looked up): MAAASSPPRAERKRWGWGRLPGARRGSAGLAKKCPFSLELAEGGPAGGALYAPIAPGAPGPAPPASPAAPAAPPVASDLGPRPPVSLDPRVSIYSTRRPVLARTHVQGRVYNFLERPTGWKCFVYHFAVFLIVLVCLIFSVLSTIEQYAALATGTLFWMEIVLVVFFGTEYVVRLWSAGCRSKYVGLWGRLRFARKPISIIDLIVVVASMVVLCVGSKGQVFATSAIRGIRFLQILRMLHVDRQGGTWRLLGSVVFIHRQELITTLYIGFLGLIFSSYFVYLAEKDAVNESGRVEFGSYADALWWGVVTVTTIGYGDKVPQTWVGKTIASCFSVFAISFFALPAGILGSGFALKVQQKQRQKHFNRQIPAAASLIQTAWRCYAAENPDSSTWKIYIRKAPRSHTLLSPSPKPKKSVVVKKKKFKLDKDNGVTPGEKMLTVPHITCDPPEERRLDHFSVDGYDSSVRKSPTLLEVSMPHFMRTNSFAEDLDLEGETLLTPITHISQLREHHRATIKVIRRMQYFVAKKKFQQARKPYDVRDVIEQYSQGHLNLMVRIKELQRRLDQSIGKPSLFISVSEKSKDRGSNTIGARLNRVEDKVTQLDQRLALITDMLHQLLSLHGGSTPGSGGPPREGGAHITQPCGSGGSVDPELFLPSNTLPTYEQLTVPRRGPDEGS
Sequence of Potassium voltage-gated channel subfamily KQT member 2 (Rattus norvegicus) (O88943 whole entry, looked up): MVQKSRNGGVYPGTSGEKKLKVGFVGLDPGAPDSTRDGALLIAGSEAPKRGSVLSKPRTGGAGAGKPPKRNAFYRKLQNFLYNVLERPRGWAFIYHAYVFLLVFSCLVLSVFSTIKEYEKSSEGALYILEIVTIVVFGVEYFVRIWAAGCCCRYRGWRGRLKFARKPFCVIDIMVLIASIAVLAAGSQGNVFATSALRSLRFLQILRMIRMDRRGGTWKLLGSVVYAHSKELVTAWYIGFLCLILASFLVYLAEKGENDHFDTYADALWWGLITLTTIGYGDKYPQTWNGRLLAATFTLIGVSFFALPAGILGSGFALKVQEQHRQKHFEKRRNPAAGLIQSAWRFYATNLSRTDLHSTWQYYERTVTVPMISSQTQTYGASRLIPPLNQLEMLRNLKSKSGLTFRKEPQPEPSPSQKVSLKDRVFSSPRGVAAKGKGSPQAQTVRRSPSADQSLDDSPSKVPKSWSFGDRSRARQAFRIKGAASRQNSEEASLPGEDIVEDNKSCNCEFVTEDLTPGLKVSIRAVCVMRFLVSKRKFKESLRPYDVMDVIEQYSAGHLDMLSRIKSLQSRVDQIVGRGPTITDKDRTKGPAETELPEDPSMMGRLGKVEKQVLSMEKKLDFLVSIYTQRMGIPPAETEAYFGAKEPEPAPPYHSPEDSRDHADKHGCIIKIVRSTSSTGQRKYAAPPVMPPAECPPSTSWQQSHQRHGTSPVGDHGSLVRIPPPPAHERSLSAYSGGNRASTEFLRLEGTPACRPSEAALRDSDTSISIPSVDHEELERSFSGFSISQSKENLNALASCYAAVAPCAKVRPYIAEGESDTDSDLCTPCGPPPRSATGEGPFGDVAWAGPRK

On to `O=C1C=CC(=O)N1CCNc1ncc(C(F)(F)F)cc1Cl`, for which the outcome in test [1], in test [2], in test [3], in test [4], in [5] and in test [6] was inactive. Further, the result in [7], in [8], in test [9], in test [10], in test [11] and in test [12] was inactive. Also, the outcome in test [13], in test [14], in test [15], in [16], in [17] and in test [18] was inactive. Moreover, in test [20], the outcome was inactive. The potentiation in test [19] is 77.5% (active).
Turning to `Cc1nn(-c2cc(C(F)(F)F)ccc2Cl)c2nc(C(Cl)(Cl)Cl)[nH]c(=O)c12`, the result in test [1], in test [2], in test [3], in [4], in test [5] and in [6] was inactive. Moreover, the result in test [7], in [8], in test [9], in [10], in test [11] and in [12] was inactive. Besides, the outcome in test [13], in [14], in test [15], in test [16] and in test [17] was inactive. Moreover, the activation in [18] was 191% (active). The potentiation was 52.5% (active) in [19] and 218% (active) in [20].
Consider `COc1ccc(NS(=O)(=O)c2ccc3ccccc3c2)c2ncccc12`, for which the result in test [1], in [2], in test [3], in [4], in test [5] and in [6] was inactive. Further, the outcome in test [7], in test [8], in test [9], in test [10], in test [11] and in test [12] was inactive. Further, the outcome in test [13], in test [14], in test [15], in test [16], in [17] and in test [18] was inactive. In addition, the potentiation in test [19] was 49% (active); in test [20] it was 172% (active).
For the molecule `COc1cc2nc(=S)n3[nH]c(CCn4nc(C)cc4C)nc3c2cc1OC`, the result in [1], in test [2], in test [3], in [4], in test [5] and in [6] was inactive. The result in [7], in test [8], in [9], in [10], in test [11] and in test [12] was inactive. For the same molecule, the outcome in [13], in test [14], in test [15], in [16] and in test [17] was inactive.
`CC(C)CN(C(=O)C1CC1)c1c(N)n(Cc2ccccc2)c(=O)[nH]c1=O`: the outcome in [1], in [2], in test [3], in test [4], in [5] and in test [6] was inactive. The outcome in [7], in test [8], in test [9], in test [10], in test [11] and in test [12] was inactive. The outcome in [13], in test [14], in test [15], in test [16] and in [17] was inactive.
Consider `COc1ccc(CCNC(=O)Cn2cnc3c(cnn3C(C)(C)C)c2=O)cc1OC`, for which the result in test [1], in [2], in [3], in [4], in test [5] and in [6] was inactive. The result in test [7], in test [8], in test [9], in test [10], in test [11] and in test [12] was inactive. Also, the result in test [13], in test [14], in [16] and in [17] was inactive. Besides, the potentiation in [15] was 7.92% (active).
What is called inhibition is how much of the control response was suppressed. In the case of `Cc1nn(-c2ccccc2)c2[nH]c(C(F)(F)F)cc(=O)c12`, the outcome in test [1], in test [2], in test [3], in test [4], in [6] and in [7] was inactive. For the same molecule, the result in [8], in test [10], in [11], in test [12], in test [13] and in test [15] was inactive. The outcome in test [16] and in test [17] was inactive. In addition, the inhibition in test [5] is 49% (active); in test [14], 31.7% (active).
